Results on 28 compounds are retold here after PubChem BioAssay AID1626 (SRMLSC, 2009).

In all, about 220,000 compounds went through this assay and about 2,000 (0.91%) were called active. About 2% were inconclusive and are not listed. The list is a sample of the results. Entries with a potency or affinity are not part of this list. Unmarked numbers belong to inactive results. Cut-off read from the data, not from the text of the source: inconclusive = inhibition above about 80% without an active follow-up result; inactive = below that; test concentration not stated here.

This test can be described thus: M. tuberculosis H37Rv growth inhibitors, H37Rv strain (AID 1626).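 Note: bacteria incubated seven days before Alamar blue readout; 0% = bacteria only wells and 100% = bacteria with antibiotic wells.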 The conditions noted are these: stronger effect = higher value, concentration not given here.
As to `Cc1cccc(S(=O)(=O)NNC(=O)Cc2cccn2C)c1`, the inhibition was 3.18%.

For `COc1ccccc1NC(=O)COc1ccc(Br)cc1CNCCCN1CCOCC1`, the inhibition was -1.49%.

Consider `Oc1ccccc1/C=N/[n+]1ccccc1`, for which the inhibition is -3.35%.

As for `CCc1cc(=O)oc2cc(OCC(=O)O)c(Cl)cc12`, the inhibition was -5.56%.

Consider `CCC(=O)Nc1nnc(SCc2ccc(F)cc2)s1`, for which the inhibition was 7.4%.

For the compound `O=C(Nc1nnc(SCc2ccc(F)cc2)s1)c1ccco1`, the inhibition was -8.91%.

Take `CCCCNC(=O)Nc1ccccc1C(=O)Nc1ccc(OC)cc1`: the inhibition is -1.66%.

For `CCc1cccc(NC(=O)C(NC(=O)C2CCCCC2)C(C)C)c1` (stereo not drawn), the inhibition is -6.21%.

`COc1ccc(C)cc1S(=O)(=O)N1c2ccccc2CC1C` (stereo not drawn): the inhibition is 2.45%.

In the case of `CCOC(=O)c1cnc(-n2nc(C)cc2C)nc1Oc1ccc(C(=O)OC)cc1`, the inhibition was 8.41%.

For `CCOC(=O)c1cnc(-n2nc(C)cc2C)nc1NC`, the inhibition is 19.4%.

In the case of `CCOC(=O)c1cnc(-n2nc(C)cc2C)nc1Nc1ccc(O)cc1`, the inhibition is 0.145%.

`CCOC(=O)c1cnc(-n2nc(C)cc2C)nc1Nc1cccc(C(=O)O)c1`: the inhibition is 7.26%.

As for `CCOC(=O)c1cnc(-n2nc(C)cc2C)nc1Oc1ccc(C#N)cc1`, the inhibition was -2.96%.

As to `CCOC(=O)c1cnc(-n2nc(C)cc2C)nc1N(C)C`, the inhibition is 4.9%.

Consider `CCOC(=O)c1cnc(-n2nc(C)cc2C)nc1NNc1nc(C)cc(C)n1`, for which the inhibition is 71.3%.

Consider `CCOC(=O)c1cnc(-n2nc(C)cc2C)nc1N1CCOCC1`, for which the inhibition was -9.47%.

With `O=C(O)c1cccnc1Br`, the inhibition was 1.4%.

In the case of `Cc1ccc(/C=N/OC(=O)c2nn(C)cc2Cl)cc1`, the inhibition was 11.9%.

Turning to `CCC1CSC(Nc2ccc(C(=O)/C=C/c3ccc(OC)c(OC)c3)cc2)=N1` (stereo not drawn), the inhibition is 44.8%.

Turning to `CCCc1cc(=O)[nH]c(SCc2ccc(F)cc2)n1`, the inhibition is -1.85%.

On to `COc1cccc(NC(=O)N2CCCc3ccccc32)c1`, for which the inhibition is 15%.

As for `COc1cccc2sc(N(CCCN(C)C)C(=O)COc3ccc(Cl)cc3)nc12`, the inhibition was -2.48%.

Take `COc1cccc2sc(N(CCCN(C)C)C(=O)c3sc4ccccc4c3Cl)nc12`: the inhibition was 1.6%.

`Cc1cccc(C(=O)Nc2ccccc2C(=O)OCC(=O)Nc2ccc(C#N)cc2)c1`: the inhibition is 45%.

As to `CCNC(=O)COC(=O)CNC(=O)c1cc(Cl)cc([N+](=O)[O-])c1`, the inhibition was -10%.

For `O=C(Oc1ccc(Cl)c2cccnc12)N1CCCCC1`, the inhibition is 4.79%.

Regarding `CN(C)C(=O)Oc1ccc(Cl)c2cccnc12`, the inhibition was -4.68%.
